Data taken from PubChem BioAssay (NCATS).
Inconclusive results are not listed. Where a call stands in place of a potency, no number is given. The source made the active and inactive calls. Calls follow the shape of the dose curve; as a rule, active = well fitted inhibition curve with a large enough effect; inconclusive = small, poorly fitted or top-dose-only effect; inactive = flat fitted curve, though single readings scatter.

How the values were obtained:
Experiment in all cases: qHTS profiling for inhibitors of Plasmodium falciparum proliferation (AID 504749); also: nearly all actives have a fitted effect of over 60% in size
Conditions in all cases: P. falciparum in erythrocytes, SYBR Green DNA, 72 h; series mostly up to 28.7 µM
CP291 = tested on: CP291
Method in brief: (§1)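 Readout was DNA-dye fluorescence from lysed cultures, ex 485/em 535 nm. Parasitized red cells had grown 72 h with compound; data scaled between 0.29 uM artemisinin and DMSO wells and corrected using vehicle-only plates.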

CP297 = tested on: CP297
Method in brief: as §1

CP305 = tested on: CP305
Method in brief: as §1

CP315 = tested on: CP315
Method in brief: as §1

CP325 = tested on: CP325
Method in brief: as §1

CP329 = tested on: CP329
Method in brief: as §1

CP335 = tested on: CP335
Method in brief: as §1

DFO2036 = tested on: DFO2036
Method in brief: as §1

DIV14 = tested on: DIV14
Method in brief: as §1

DIV17 = tested on: DIV17
Method in brief: as §1

DIV30 = tested on: DIV30
Method in brief: as §1

Dd2 = tested on: Dd2
Method in brief: as §1

ECU = tested on: ECU
Method in brief: as §1

FAB9 = tested on: FAB9
Method in brief: as §1

GB4 = tested on: GB4
Method in brief: as §1

HB3 = tested on: HB3
Method in brief: as §1

ICS = tested on: ICS
Method in brief: as §1

JCK = tested on: JCK
Method in brief: as §1

N140 = tested on: N140
Method in brief: as §1

P93_24 = tested on: P93_24
Method in brief: as §1
Potency is read from the fitted curve at half-maximal effect.

| SMILES | Potency (CP291) | Potency (CP297) | Potency (CP305) | Potency (CP315) | Potency (CP325) | Potency (CP329) | Potency (CP335) | Potency (DFO2036) | Potency (DIV14) | Potency (DIV17) | Potency (DIV30) | Potency (Dd2) | Potency (ECU) | Potency (FAB9) | Potency (GB4) | Potency (HB3) | Potency (ICS) | Potency (JCK) | Potency (N140) | Potency (P93_24) |
| --- | --- | --- | --- | --- | --- | --- | --- | --- | --- | --- | --- | --- | --- | --- | --- | --- | --- | --- | --- | --- |
| C=Cc1c(C)c2cc3[nH]c(cc4nc(cc5nc(cc1[nH]2)C(C)=C5CCC(=O)O)C(CCC(=O)O)=C4C)c(C)c3C=C | inactive | inactive | inactive | inactive | inactive | inactive | inactive | inactive | inactive | inactive | inactive | inactive | inactive | inactive | inactive | inactive | inactive | inactive | inactive | inactive |
| CCN(CC)CCNC(=O)c1cc(Cl)c(N)cc1OC | inactive | inactive | inactive | inactive | inactive | inactive | inactive | inactive | inactive | inactive | inactive | inactive | inactive | inactive | inactive | inactive | inactive | inactive | inactive | inactive |
| CC1(C)[C@@H]2CC[C@@]1(C)C(=O)C2 | inactive | inactive | inactive | inactive | inactive | inactive | inactive | inactive | inactive | inactive | inactive | inactive | inactive | inactive | inactive | inactive | inactive | inactive | inactive | inactive |
| CCC(=O)Nc1ccc(O)cc1 | inactive | inactive | inactive | inactive | inactive | inactive | inactive | inactive | inactive | inactive | inactive | inactive | inactive | inactive | inactive | inactive | inactive | inactive | inactive | inactive |
| NC(=O)NC(=O)Cc1ccccc1 | inactive | inactive | inactive | inactive | inactive | inactive | inactive | inactive | inactive | inactive | inactive | inactive | inactive | inactive | inactive | inactive | inactive | inactive | inactive | inactive |
| NC(=O)NNc1ccccc1 | inactive | inactive | inactive | inactive | inactive | inactive | inactive | inactive | inactive | inactive | inactive | inactive | inactive | inactive | inactive | inactive | inactive | inactive | inactive | inactive |
| C[C@@H]1CN(c2c(F)c(F)c3c(=O)c(C(=O)O)cn(C4CC4)c3c2F)C[C@H](C)N1 | inactive | inactive | inactive | inactive | inactive | inactive | inactive | inactive | inactive | inactive | inactive | inactive | inactive | inactive | inactive | inactive | inactive | inactive | inactive | inactive |
| CCOC(=O)[C@H](CCc1ccccc1)N[C@@H](C)C(=O)N1C(=O)N(C)C[C@H]1C(=O)O | inactive | inactive | inactive | inactive | inactive | inactive | inactive | inactive | inactive | inactive | inactive | inactive | inactive | inactive | inactive | inactive | inactive | inactive | inactive | inactive |
| COc1ccc2c(c1)C(=O)N(CCc1ccc(S(=O)(=O)NC(=O)NC3CCCCC3)cc1)C(=O)C2(C)C | inactive | inactive | inactive | inactive | inactive | inactive | inactive | inactive | inactive | inactive | inactive | inactive | inactive | inactive | inactive | inactive | inactive | inactive | inactive | inactive |
| Cc1cccc(Nc2cc(Cl)nc(SCC(=O)O)n2)c1C | inactive | inactive | inactive | inactive | inactive | inactive | inactive | inactive | inactive | inactive | inactive | inactive | inactive | inactive | inactive | inactive | inactive | inactive | inactive | inactive |
| Cc1cccc(C)c1NC(=O)CN(CC(=O)O)CC(=O)O | inactive | inactive | inactive | inactive | inactive | inactive | inactive | inactive | inactive | inactive | inactive | inactive | inactive | inactive | inactive | inactive | inactive | inactive | inactive | inactive |
| CCOC(=O)c1ccc(O)cc1 | inactive | inactive | inactive | inactive | inactive | inactive | inactive | inactive | inactive | inactive | inactive | inactive | inactive | inactive | inactive | inactive | inactive | inactive | inactive | inactive |
| C[C@](N)(Cc1ccc(O)cc1)C(=O)O | inactive | inactive | inactive | inactive | inactive | inactive | inactive | inactive | inactive | inactive | inactive | inactive | inactive | inactive | inactive | inactive | inactive | inactive | inactive | inactive |
| Nc1ccc(S(=O)(=O)Nc2nccs2)cc1 | inactive | inactive | inactive | inactive | inactive | inactive | inactive | inactive | inactive | inactive | inactive | inactive | inactive | inactive | inactive | inactive | inactive | inactive | inactive | inactive |
| NCCNCCNCCNCCN | inactive | inactive | inactive | inactive | inactive | inactive | inactive | inactive | inactive | inactive | inactive | inactive | inactive | inactive | inactive | inactive | inactive | inactive | inactive | inactive |
| CCCCCCCCCCCCOS(=O)(=O)O | inactive | inactive | inactive | inactive | inactive | inactive | inactive | inactive | inactive | inactive | inactive | inactive | inactive | inactive | inactive | inactive | inactive | inactive | inactive | inactive |
| CC(O)CN(CCN(CC(C)O)CC(C)O)CC(C)O (stereo not given) | inactive | inactive | inactive | inactive | inactive | inactive | inactive | inactive | inactive | inactive | inactive | inactive | inactive | inactive | inactive | inactive | inactive | inactive | inactive | inactive |
| O=C1NS(=O)(=O)c2ccccc21 | inactive | inactive | inactive | inactive | inactive | inactive | inactive | inactive | inactive | inactive | inactive | inactive | inactive | inactive | inactive | inactive | inactive | inactive | inactive | inactive |
| CCCCC(CC)COC(=O)c1ccccc1O (stereo not given) | inactive | inactive | inactive | inactive | inactive | inactive | inactive | inactive | inactive | inactive | inactive | inactive | inactive | inactive | inactive | inactive | inactive | inactive | inactive | inactive |
| CC(=O)Nc1ccc(/C=N/NC(N)=S)cc1 | inactive | inactive | inactive | inactive | inactive | inactive | inactive | inactive | inactive | inactive | inactive | inactive | inactive | inactive | inactive | inactive | inactive | inactive | inactive | inactive |
| C[C@H](N)[C@H](O)c1cccc(O)c1 | inactive | inactive | inactive | inactive | inactive | inactive | inactive | inactive | inactive | inactive | inactive | inactive | inactive | inactive | inactive | inactive | inactive | inactive | inactive | inactive |
| CC12CCC(CC1)C(C)(C)O2 | inactive | inactive | inactive | inactive | inactive | inactive | inactive | inactive | inactive | inactive | inactive | inactive | inactive | inactive | inactive | inactive | inactive | inactive | inactive | inactive |
| CC(=O)CCC(=O)O | inactive | inactive | inactive | inactive | inactive | inactive | inactive | inactive | inactive | inactive | inactive | inactive | inactive | inactive | inactive | inactive | inactive | inactive | inactive | inactive |
| CC1(C)CO[C@@H](CC(=O)O)CN1 | inactive | inactive | inactive | inactive | inactive | inactive | inactive | inactive | inactive | inactive | inactive | inactive | inactive | inactive | inactive | inactive | inactive | inactive | inactive | inactive |
| COc1ccc(S(=O)(=O)Nc2nnc(CC(C)C)s2)cc1 | inactive | inactive | inactive | inactive | inactive | inactive | inactive | inactive | inactive | inactive | inactive | inactive | inactive | inactive | inactive | inactive | inactive | inactive | inactive | inactive |
| NC(CSCC(=O)O)C(=O)O (stereo not given) | inactive | inactive | inactive | inactive | inactive | inactive | inactive | inactive | inactive | inactive | inactive | inactive | inactive | inactive | inactive | inactive | inactive | inactive | inactive | inactive |
| Cc1cc(O)cc2c1O[C@](C)(CCC[C@H](C)CCC[C@H](C)CCCC(C)C)CC2 | inactive | inactive | inactive | inactive | inactive | inactive | inactive | inactive | inactive | inactive | inactive | inactive | inactive | inactive | inactive | inactive | 8.91 µM (active) | inactive | inactive | inactive |
| O=C(O)CC(O)C(=O)O (stereo not given) | inactive | inactive | inactive | inactive | inactive | inactive | inactive | inactive | inactive | inactive | inactive | inactive | inactive | inactive | inactive | inactive | inactive | inactive | inactive | inactive |
| CCN(CC)CCSC(=O)C(c1ccccc1)c1ccccc1 | inactive | inactive | inactive | inactive | inactive | inactive | inactive | inactive | inactive | inactive | inactive | inactive | inactive | inactive | inactive | inactive | inactive | inactive | inactive | inactive |
